# From PubChem BioAssay AID1159580 (chemical genetic matrix, 2015)
# Screen size: about 5,500 compounds; about 2,000 (36%) were called active. Not shown: some 18% with an inconclusive outcome. Some of the results follow. Values without a mark were called inactive. Cut-off read from the data, not from the text of the source: active = normalized growth mostly below about 0.91 (no sharp cut-off); inconclusive = no clear call, values can overlap the other calls; inactive = mostly above about 0.92.
# Assay: chemical genetic growth profiling, strain panel (AID 1159580);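 note: tested at 20 µM; growth read once vehicle control cultures reached saturation at 30 °C; 1 = growth at the plate median or of vehicle wells; lower values mean less growth of the strain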
# Details: growth OD
smiles,measurement,setting,value
CCC(=O)O[C@H]1CCC2C3CCC4=CC(=O)CC[C@]4(C)C3CC[C@@]21C (some centres not stated),normalized growth,"S. cerevisiae deletion strains, locus YJR066W, strain TOR1, hits give low values",0.884
same,normalized growth,"S. cerevisiae deletion strains, locus YKL009W, strain mrt4, hits give low values",0.974
same,normalized growth,"S. cerevisiae deletion strains, locus YKL068W, hits give low values",0.972
same,normalized growth,"S. cerevisiae deletion strains, locus YKL085W, strain MDH1 (second series), hits give low values",0.901 (active)
same,normalized growth,"S. cerevisiae deletion strains, locus YKL085W, strain MDH1, hits give low values",0.901 (active)
same,normalized growth,"S. cerevisiae deletion strains, locus YKL160W, strain elf1, hits give low values",0.882 (active)
same,normalized growth,"S. cerevisiae deletion strains, locus YKR001C, strain vps1, hits give low values",0.861 (active)
same,normalized growth,"S. cerevisiae deletion strains, locus YKR026C, strain gcn3, hits give low values",0.96
same,normalized growth,"S. cerevisiae deletion strains, locus YKR091W, strain srl3, hits give low values",0.948
same,normalized growth,"S. cerevisiae deletion strains, locus YLL001W, strain dnm1, hits give low values",0.989
same,normalized growth,"S. cerevisiae deletion strains, locus YLL026W, hits give low values",0.971
same,normalized growth,"S. cerevisiae deletion strains, locus YLL041C, strain sdh2, hits give low values",0.957
same,normalized growth,"S. cerevisiae deletion strains, locus YLR027C, strain aat2, hits give low values",0.93
same,normalized growth,"S. cerevisiae deletion strains, locus YLR039C, strain RIC1, hits give low values",0.653 (active)
same,normalized growth,"S. cerevisiae deletion strains, locus YLR058C, strain SHM2, hits give low values",0.956
same,normalized growth,"S. cerevisiae deletion strains, locus YLR102C, strain apc9, hits give low values",0.99
same,normalized growth,"S. cerevisiae deletion strains, locus YLR113W, strain HOG1, hits give low values",0.941
same,normalized growth,"S. cerevisiae deletion strains, locus YLR221C, strain rsa3, hits give low values",0.925
same,normalized growth,"S. cerevisiae deletion strains, locus YLR258W, strain gsy2, hits give low values",0.899 (active)
same,normalized growth,"S. cerevisiae deletion strains, locus YLR262C, strain YPT6 (second series), hits give low values",0.671 (active)
same,normalized growth,"S. cerevisiae deletion strains, locus YLR262C, strain YPT6, hits give low values",0.633
same,normalized growth,"S. cerevisiae deletion strains, locus YLR268W, strain sec22, hits give low values",0.934
same,normalized growth,"S. cerevisiae deletion strains, locus YLR320W, strain mms22, hits give low values",0.83 (active)
same,normalized growth,"S. cerevisiae deletion strains, locus YLR330W, strain CHS5, hits give low values",0.821 (active)
same,normalized growth,"S. cerevisiae deletion strains, locus YLR342W, strain FKS1 (second series), hits give low values",0.745 (active)
same,normalized growth,"S. cerevisiae deletion strains, locus YLR342W, strain FKS1, hits give low values",0.779 (active)
same,normalized growth,"S. cerevisiae deletion strains, locus YLR357W, strain rsc2, hits give low values",0.944
same,normalized growth,"S. cerevisiae deletion strains, locus YLR370C, strain arc18, hits give low values",0.955
same,normalized growth,"S. cerevisiae deletion strains, locus YLR371W, strain rom2, hits give low values",0.783 (active)
same,normalized growth,"S. cerevisiae deletion strains, locus YLR384C, strain iki3, hits give low values",0.969
same,normalized growth,"S. cerevisiae deletion strains, locus YLR418C, strain cdc73, hits give low values",0.672 (active)
same,normalized growth,"S. cerevisiae deletion strains, locus YML016C, strain PPZ1, hits give low values",0.982
same,normalized growth,"S. cerevisiae deletion strains, locus YML032C, strain rad52, hits give low values",0.889 (active)
same,normalized growth,"S. cerevisiae deletion strains, locus YML120C, strain ndi1, hits give low values",0.952
same,normalized growth,"S. cerevisiae deletion strains, locus YML124C, strain tub3, hits give low values",0.972
same,normalized growth,"S. cerevisiae deletion strains, locus YMR058W, strain fet3, hits give low values",0.916
same,normalized growth,"S. cerevisiae deletion strains, locus YMR078C, strain ctf18, hits give low values",0.978
same,normalized growth,"S. cerevisiae deletion strains, locus YMR125W, strain sto1, hits give low values",0.913
same,normalized growth,"S. cerevisiae deletion strains, locus YMR129W, hits give low values",0.942
same,normalized growth,"S. cerevisiae deletion strains, locus YMR205C, strain PFK2, hits give low values",0.785 (active)
same,normalized growth,"S. cerevisiae deletion strains, locus YMR223W, strain ubp8, hits give low values",0.888 (active)
same,normalized growth,"S. cerevisiae deletion strains, locus YMR231W, strain pep5, hits give low values",0.957
same,normalized growth,"S. cerevisiae deletion strains, locus YMR263W, strain SAP30, hits give low values",0.963
same,normalized growth,"S. cerevisiae deletion strains, locus YMR307W, strain GAS1, hits give low values",0.917
same,normalized growth,"S. cerevisiae deletion strains, locus YNL067W, strain RPL9B, hits give low values",0.985
same,normalized growth,"S. cerevisiae deletion strains, locus YNL071W, strain lat1, hits give low values",0.719 (active)
same,normalized growth,"S. cerevisiae deletion strains, locus YNL183C, strain NPR1, hits give low values",0.89
same,normalized growth,"S. cerevisiae deletion strains, locus YNL233W, strain BNI4, hits give low values",0.803 (active)
same,normalized growth,"S. cerevisiae deletion strains, locus YNL248C, strain rpa49, hits give low values",0.86 (active)
same,normalized growth,"S. cerevisiae deletion strains, locus YNL250W, strain rad50, hits give low values",1
same,normalized growth,"S. cerevisiae deletion strains, locus YNL271C, strain bni1, hits give low values",0.963
same,normalized growth,"S. cerevisiae deletion strains, locus YNL298W, strain CLA4, hits give low values",0.949
same,normalized growth,"S. cerevisiae deletion strains, locus YNL307C, strain MCK1, hits give low values",0.679 (active)
same,normalized growth,"S. cerevisiae deletion strains, locus YNL322C, strain KRE1 (second series), hits give low values",0.952
same,normalized growth,"S. cerevisiae deletion strains, locus YNL322C, strain KRE1, hits give low values",0.958
same,normalized growth,"S. cerevisiae deletion strains, locus YNR049C, strain mso1, hits give low values",0.932
same,normalized growth,"S. cerevisiae deletion strains, locus YNR052C, strain pop2, hits give low values",0.924
same,normalized growth,"S. cerevisiae deletion strains, locus YOL006C, strain TOP1, hits give low values",0.74
same,normalized growth,"S. cerevisiae deletion strains, locus YOL012C, strain htz1",0.608
same,normalized growth,"S. cerevisiae deletion strains, locus YOL147C, strain pex11, hits give low values",0.967
same,normalized growth,"S. cerevisiae deletion strains, locus YOR001W, strain rrp6, hits give low values",0.971
same,normalized growth,"S. cerevisiae deletion strains, locus YOR061W, strain CKA2, hits give low values",0.971
same,normalized growth,"S. cerevisiae deletion strains, locus YOR069W, strain VPS5, hits give low values",0.976
same,normalized growth,"S. cerevisiae deletion strains, locus YOR070C, strain gyp1, hits give low values",0.944
same,normalized growth,"S. cerevisiae deletion strains, locus YOR080W, strain dia2, hits give low values",0.941
same,normalized growth,"S. cerevisiae deletion strains, locus YOR083W, strain WHI5, hits give low values",0.796 (active)
same,normalized growth,"S. cerevisiae deletion strains, locus YOR106W, strain vam3, hits give low values",0.837 (active)
same,normalized growth,"S. cerevisiae deletion strains, locus YOR136W, strain idh2, hits give low values",0.965
same,normalized growth,"S. cerevisiae deletion strains, locus YOR144C, strain elg1, hits give low values",0.968
same,normalized growth,"S. cerevisiae deletion strains, locus YOR184W, strain ser1, hits give low values",0.523 (active)
same,normalized growth,"S. cerevisiae deletion strains, locus YOR231W, strain MKK1, hits give low values",0.988
same,normalized growth,"S. cerevisiae deletion strains, locus YOR265W, strain rbl2, hits give low values",0.946
same,normalized growth,"S. cerevisiae deletion strains, locus YOR270C, strain vph1, hits give low values",0.653 (active)
same,normalized growth,"S. cerevisiae deletion strains, locus YOR290C, strain snf2, hits give low values",0.892
same,normalized growth,"S. cerevisiae deletion strains, locus YOR316C, strain cot1, hits give low values",0.987
same,normalized growth,"S. cerevisiae deletion strains, locus YPL051W, strain arl3, hits give low values",0.89 (active)
same,normalized growth,"S. cerevisiae deletion strains, locus YPL055C, strain LGE1, hits give low values",0.794
same,normalized growth,"S. cerevisiae deletion strains, locus YPL078C, strain atp4, hits give low values",0.869 (active)
same,normalized growth,"S. cerevisiae deletion strains, locus YPL106C, strain sse1, hits give low values",0.906
same,normalized growth,"S. cerevisiae deletion strains, locus YPL240C, strain hsp82, hits give low values",0.978
same,normalized growth,"S. cerevisiae deletion strains, locus YPL256C, strain CLN2, hits give low values",0.982
same,normalized growth,"S. cerevisiae deletion strains, locus YPR119W, strain clb2, hits give low values",0.981
same,normalized growth,"S. cerevisiae deletion strains, locus YPR141C, strain kar3, hits give low values",0.976
same,normalized growth,"S. cerevisiae deletion strains, locus YPR163C, strain tif3, hits give low values",0.933
same,normalized growth,"S. cerevisiae deletion strains, locus YPR167C, strain met16, hits give low values",0.971
same,normalized growth,"S. cerevisiae deletion strains, strain wtn01, hits give low values",0.924
same,normalized growth,"S. cerevisiae strains, strain wild type, hits give low values",0.944
